From the supplement of paper PMC13380429 come the findings set out here.

Molecules are shown by their SMILES. A number with no mark means an inactive call.

The test system of the assay is Vero E6 infected with SARS-CoV-2. As to the kind of experiment: inhibition of SARS-CoV-2 cytopathic effect; higher = more antiviral protection, active = above 15. The conditions noted are these: 8.33 nM; 48 h.
For `CC12CCC(CC1=O)C2(C)C` (stereo not drawn) [camphor-(+)], the “inhibition of SARS-CoV-2 cytopathic effect” value is 0.085%.
The value for `CN[C@@H](C)[C@H](O)c1ccccc1` [ephedrine] was -0.23%.
As for `CC(=O)O[C@@H]1CC[C@@]2(C)[C@@H](CC[C@]3(C)[C@@H]2C(=O)C=C2[C@@H]4[C@@H](C)[C@H](C)CC[C@]4(C)CC[C@]23C)[C@@]1(C)C(=O)O` [acetyl-11-keto-beta-boswellic-acid], the “inhibition of SARS-CoV-2 cytopathic effect” value was -3.19%.
The value for `O=C1c2c(O)cccc2C([C@@H]2O[C@H](CO)[C@@H](O)[C@H](O)[C@H]2O)c2cc(CO)cc(O)c21` (some centres not stated) [aloin] was 0.1%.
The value for `CC(C)(C)S(=O)(=O)N[C@H]1CC[C@H](C(=O)Nc2ccc(C(F)(F)F)cn2)CC1` [velneperit] was -0.93%; that for `CC(C)CCC[C@@H](C)[C@H]1CC[C@H]2[C@@H]3CC=C4C[C@@H](O)CC[C@]4(C)[C@H]3CC[C@]12C` [cholesterol] was 1.96%; that for `CC1(C)O[C@@H]2[C@@H](CO[C@@]3(COS(N)(=O)=O)OC(C)(C)O[C@@H]23)O1` [topiramate] was 1.71%.
